Screens as filed in PubChem.
Avidin bead fluor = avidin bead compound fluorescence profile; 220,000 tested, 0.38% active; Avidin beads, compound fluorescence 488/530 nm, flow cytometry; hits give high values; fluorescence (KMESF) at 10 µM; in the data active means fluorescence above about 47
RGS8-Gao reg = human RGS8-Galphao interaction regulation | response (percent of control binding), % at 10 µM | multiplexed bead flow cytometry, RGS8-Galphao binding; actives lie on both sides | P09471 | 220,000 tested, 0.34% active; in the data active means response below about 60% or above about 140%; inactive means in between;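 further: Galphao activated as the GDP aluminium fluoride complex binding bead-coupled RGS8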
Target sequence (P09471 whole entry, looked up): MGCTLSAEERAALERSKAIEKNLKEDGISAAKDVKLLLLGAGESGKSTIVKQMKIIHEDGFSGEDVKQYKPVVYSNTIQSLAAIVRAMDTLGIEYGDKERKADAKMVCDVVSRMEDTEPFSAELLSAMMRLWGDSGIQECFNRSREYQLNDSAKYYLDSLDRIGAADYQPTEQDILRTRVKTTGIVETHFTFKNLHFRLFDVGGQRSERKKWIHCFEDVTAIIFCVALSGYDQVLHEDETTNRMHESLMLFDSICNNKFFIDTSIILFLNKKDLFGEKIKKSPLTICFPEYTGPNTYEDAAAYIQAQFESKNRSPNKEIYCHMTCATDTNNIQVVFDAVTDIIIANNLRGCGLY
RGS4-Gao reg = modulates binding of RGS4 to human Galphao; P09471; Multiplexed bead flow cytometry; actives lie on both sides; binding response (% of control), % at 10 µM; 220,000 tested, 0.33% active; in the data active means binding response below about 49% or above about 150%; inactive means in between;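 further: fluorescent Galphao activated with aluminum fluoride binding bead-coupled RGS4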
GSH fluor = GSH bead compound fluorescence profile | 190,000 tested, 0.25% active | GSH beads flow cytometry, compound fluorescence 488/530 nm; hits give high values | fluorescence (KMESF) at 10 µM; in the data active means fluorescence above about 89;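 further: glutathione beads carrying GST-tagged Bcl family fusion proteins plus one bare bead set; values are compound well signal with DMSO vehicle wells as background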
RGS16-Gao HTS = modulates binding between human RGS16 and Galphao. O15492+P09471. bead-based flow cytometry RGS16-Galphao binding, fluorescence; actives lie on both sides. binding response (% of control), % at 10 µM. 220,000 tested, 0.38% active. AID 1441;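 further: Galphao activated by GDP with aluminum fluoride before binding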
RGS7-Gao = regulators of human RGS7-Galphao interaction. Multiplexed bead flow cytometry, RGS7-Galphao binding; actives lie on both sides. binding response (% of control), % at 10 µM. 220,000 tested, 0.35% active. AID 1439; in the data active means binding response below about 49% or above about 150%; inconclusive means no clear call, values can overlap the other calls; inactive means in between;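 further: fluorescent Galphao held in activated GDP-AlF4 state binding bead-coupled RGS7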
RGS-Gao = RGS4-Galphao interaction regulator (human); shares compounds with RGS16-Gao HTS; multiplexed bead flow cytometry, RGS–Galpha-o binding; RGS4–Galpha-o binding response, % at 10 µM; 1,600 tested, 99% active; AID 1504;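 further: fluorescently labeled Galpha-o bound to GDP with aluminium fluoride binding biotinylated RGS beads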
Avidin counter = biotin-avidin bead binding disruption counter-screen | shares compounds with RGS16-Gao HTS | 1,700 tested, under 10 active | AID 1783 | inhibition, % at 10 µM | streptavidin beads, fluorescein-biotin binding, flow cytometry;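 active means inhibition above 50%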;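 further: median green fluorescence of gated singlet beads compared with DMSO control wells; 0% = DMSO wells and 100% = complete loss of bead fluorescence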
RGS8-Gao confirm = RGS8-Galphao interaction regulation, single point confirmation | 1,700 tested, 3% active | binding response (% of control), % at 10 µM | bead-based flow cytometry RGS8-Galphao binding, fluorescence; actives lie on both sides | shares compounds with RGS16-Gao HTS; in the data active means binding response below about 72% or above about 130%; inactive means in between;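 further: Galphao activated as GDP AlF4 complex before binding bead RGS8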
RGS7-Gao confirm = confirmation of regulators of human RGS7-Galphao interaction; 1,700 tested, 7.8% active; response (percent of control binding), % at 10 µM; bead-based flow cytometry RGS7-Galphao binding; actives lie on both sides; shares compounds with RGS16-Gao HTS; in the data active means response below about 75% or above about 130%; inactive means in between;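 further: fluorescent Galphao activated with GDP and aluminum fluoride binding bead-coupled RGS7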
RGS16-Gao conf = RGS16-Galphao interaction regulation, single point confirmation | response (% of control binding), % at 10 µM | 1,700 tested, 4% active | shares compounds with RGS16-Gao HTS | bead-based flow cytometry, RGS16-Galphao binding; actives lie on both sides; in the data active means response below about 74% or above about 130%; inactive means in between;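 further: Galphao activated as the GDP aluminium fluoride complex binding bead-coupled RGS16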
RGS4-Gao single = RGS4-Galphao interaction regulation, single point confirmation; shares compounds with RGS16-Gao HTS; RGS4-Galphao binding, multiplexed bead flow cytometry; actives lie on both sides; binding response (% of control), % at 10 µM; 1,700 tested, 4% active; in the data active means binding response below about 74% or above about 130%; inactive means in between
RGS19-Gao single = confirmation of regulators of human RGS19-Galphao interaction; shares compounds with RGS16-Gao HTS; bead-based flow cytometry RGS19-Galphao binding; actives lie on both sides; response (percent of control binding), % at 10 µM; 1,700 tested, 5% active; AID 1841; in the data active means response below about 50% or above about 160%; inactive means in between;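 further: 100% = no compound control and 0% = blank background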
Target sequence (P09471 whole entry, looked up): as above
Target sequence (P49795 whole entry, looked up): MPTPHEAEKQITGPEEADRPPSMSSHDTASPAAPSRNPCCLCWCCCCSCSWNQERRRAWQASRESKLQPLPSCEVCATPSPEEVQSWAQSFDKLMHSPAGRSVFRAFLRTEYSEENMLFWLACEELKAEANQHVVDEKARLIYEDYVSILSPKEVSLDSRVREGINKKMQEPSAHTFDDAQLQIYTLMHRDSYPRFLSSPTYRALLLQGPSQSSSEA
* marks the source's active call; other numbers are inactive results; ? = inconclusive; . = no result given; [ ] = dose if it differs, or a comment. Hits are enriched below; roughly 1.2% of the tested compounds scored in any of these assays. Unless noted, how the calls were made is not given here.

SMILES	Avidin bead fluor	RGS8-Gao reg	RGS4-Gao reg	GSH fluor	RGS16-Gao HTS	RGS7-Gao	RGS-Gao	Avidin counter	RGS8-Gao confirm	RGS7-Gao confirm	RGS16-Gao conf	RGS4-Gao single	RGS19-Gao single
Cc1ccc(C(=O)N/N=C2\SCC(=O)N2c2cc(C)ccc2C)cc1	3	74	81	47	22*	83	81*	-2	109	107	108	106	108
COc1ccc(-c2nnc(SCC(=O)Nc3cc(F)ccc3C)o2)cc1	116*	100	120	22	110	185*[activator]	120*	.	.	.	.	.	.
Cn1c(SCCCC(=O)c2ccc(F)cc2)nnc1-c1ccncc1	9	100	100	16	105	102	.	.	.	.	.	.	.
Cc1sc2cc3c(c(C(=O)c4ccccc4)[n+]2c1C)-c1cccc2cccc-3c12	5	99	108	8	100	110	.	.	.	.	.	.	.
COc1ccc(/C(C)=N/OCC(=O)N2CC3(C)CC2CC(C)(C)C3)cc1 (stereo unspecified)	1	282*[activator]	304*[activator]	13	-45	276*[activator]	.	0	107	109	113	109	124
COc1ccc(/C=N/NC(=O)c2cc(=O)[nH]c3ccccc23)cc1OC	6	99	98	20	98	97	.	.	.	.	.	.	.
Cc1cc(NC(=O)CSc2nnc(-c3ccco3)o2)no1	.	102	100	44	.	96	.	4	95	80	89	86	71
COCCNC(=O)Cn1nc(-c2ccccc2OC)ccc1=O	5	158*[activator]	133	57	383	133	133*	1	107	82	104	91	56
COc1ccccc1NC(=O)Cn1nnc(-c2ccccc2NC(=O)c2ccco2)n1	.	.	.	10	.	.	.	-1	103	103	103	105	101
COc1ccc(OC)c(NC(=O)CSc2nnc(CNC(=O)COc3ccc(Cl)cc3)o2)c1	68*	104	105	15	117	159*[activator]	105*	-2	104	104	106	104	100
COc1ccccc1-n1c(SCC(N)=O)nnc1-c1ccc(S(=O)(=O)N2CCCCC2)cc1	4	100	97	29	97	98	.	.	.	.	.	.	.
O=C(COC(=O)C1CCN(S(=O)(=O)c2cccs2)CC1)NCc1ccc(F)cc1	5	100	96	.	97	?	.	.	.	.	.	.	.
Cc1cc(C)cc(N(C(=O)c2sc(C)nc2C)C(C(=O)NC(C)(C)C)c2ccncc2)c1 (stereo unspecified)	8	99	102	21	102	102	.	.	.	.	.	.	.
CCN(CC)Cc1c(-c2ccccc2)[nH]c2ccc(C)cc2c1=O	2	142*[activator]	110	36	409	104	110*	-3	107	100	107	102	91
CCn1c(SCC(=O)Nc2cc(C(C)(C)C)nn2-c2ccccc2)nnc1-c1cccs1	86*	96	110	18	91	185*[activator]	110*	0	94	89	95	93	86
CCOc1ccccc1N1CCN(C(=O)c2ccc3[nH]c4c(c3c2)CCCC4)CC1	3	74	84	16	24*	81	84*	0	100	100	99	100	93
O=C(Nc1ccc(Cl)cc1)Nc1cc([N+](=O)[O-])ccc1F	4	101	98	9	103	98	.	.	.	.	.	.	.
CC1CN(C(=O)/C=C/c2ccc([N+](=O)[O-])s2)CC(C)O1 (stereo unspecified)	23	106	106	20	111	103	.	.	.	.	.	.	.
C=CCn1c(-c2sc3nc(C)cc(C)c3c2N)n[nH]c1=S	5	99	98	.	99	?	.	.	.	.	.	.	.
C=CCn1c(SCC(=O)NC23CC4CC(CC(C4)C2)C3)nc2cc(C(=O)O)ccc2c1=O	26	103	103	15	109	101	.	.	.	.	.	.	.
CNc1nc(-c2c[nH]c3ccccc23)cs1	93*	111	192*[activator]	24	202*[activator]	151*[activator]	.	-2	98	101	97	101	105
Cc1cc(C(=O)CSc2nncn2C)c(C)n1-c1ccccc1	10	101	100	23	103	103	.	.	.	.	.	.	.
CC(=O)COC(=O)CNC(=O)c1ccc(Br)cc1	2	167*[activator]	138	33	.	137	138*	.	.	.	.	.	.
Cn1cc(S(=O)(=O)CC(=O)Nc2ccc3c(c2)OCO3)c2ccccc21	194*	98	367*[activator]	91*	115	275*[activator]	.	-1	100	103	104	102	87
CN(C)C(=O)NC(NC(=S)Nc1ccccc1)C(Cl)(Cl)Cl (stereo unspecified)	8	91	95	12	97	85	.	.	.	.	.	.	.
SMILES	Avidin bead fluor	RGS8-Gao reg	RGS4-Gao reg	GSH fluor	RGS16-Gao HTS	RGS7-Gao	RGS-Gao	Avidin counter	RGS8-Gao confirm	RGS7-Gao confirm	RGS16-Gao conf	RGS4-Gao single	RGS19-Gao single
Cc1ccc2[nH]c3c(c2c1)CC/C(=C/c1ccccc1)C3=O	194*	96	113	13	129	214*[activator]	113*	4	94	94	93	97	97
CC1(c2ccc(C#N)cc2)NC(=O)N(CC(=O)Nc2cc(S(=O)(=O)N3CCOCC3)ccc2Cl)C1=O (stereo unspecified)	11	103	100	13	108	99	.	.	.	.	.	.	.
Cc1ccc(C(=O)NCCCn2ccnc2)cc1[N+](=O)[O-]	10	103	98	9	102	104	.	.	.	.	.	.	.
COc1ccc(N/C=C/C(=O)c2ccc(Cl)cc2)cc1	11	60*	128	10	61	125	128*	-1	99	102	104	102	100
O=C(CCN1C(=O)/C(=C/c2ccccc2Cl)SC1=S)NC1=NCCS1	17	157*[activator]	127	12	307	122	127*	2	105	98	101	98	95
N#C/C(=C\c1ccc(N2CCOCC2)o1)C(=O)Nc1ccc(O)cc1	22	105	106	10	106	102	.	.	.	.	.	.	.
